From PubChem
Shown are actives, neighbours in structure and some others; about 4.5% of the full set was active somewhere.
Mdm2-MdmX inh: inhibitors of human Mdm2/MdmX interaction. O15151+Q00987. SaOS-2 split-luciferase Mdm2/MdmX complementation, luminescence. inhibition, % at 8 µM. 330,000 compounds, 3% hits. AID 485346;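 active means inhibition of at least 50% at 8 µM in the primary screen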
Target sequence (O15151 whole entry, looked up): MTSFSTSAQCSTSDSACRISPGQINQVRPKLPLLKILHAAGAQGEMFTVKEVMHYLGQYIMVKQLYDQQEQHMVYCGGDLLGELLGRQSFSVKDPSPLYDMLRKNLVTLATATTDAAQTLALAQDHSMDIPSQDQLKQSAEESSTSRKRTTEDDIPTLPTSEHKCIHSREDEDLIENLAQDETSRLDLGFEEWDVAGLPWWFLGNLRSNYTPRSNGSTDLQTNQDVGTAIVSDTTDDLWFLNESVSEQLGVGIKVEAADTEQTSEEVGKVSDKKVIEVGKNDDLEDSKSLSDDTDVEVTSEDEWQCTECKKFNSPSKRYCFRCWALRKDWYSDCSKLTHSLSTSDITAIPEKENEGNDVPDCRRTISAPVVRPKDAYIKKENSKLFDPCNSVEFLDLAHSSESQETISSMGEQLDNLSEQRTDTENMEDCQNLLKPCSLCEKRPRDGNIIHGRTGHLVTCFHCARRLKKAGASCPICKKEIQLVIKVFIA
Target sequence (Q00987 whole entry, looked up): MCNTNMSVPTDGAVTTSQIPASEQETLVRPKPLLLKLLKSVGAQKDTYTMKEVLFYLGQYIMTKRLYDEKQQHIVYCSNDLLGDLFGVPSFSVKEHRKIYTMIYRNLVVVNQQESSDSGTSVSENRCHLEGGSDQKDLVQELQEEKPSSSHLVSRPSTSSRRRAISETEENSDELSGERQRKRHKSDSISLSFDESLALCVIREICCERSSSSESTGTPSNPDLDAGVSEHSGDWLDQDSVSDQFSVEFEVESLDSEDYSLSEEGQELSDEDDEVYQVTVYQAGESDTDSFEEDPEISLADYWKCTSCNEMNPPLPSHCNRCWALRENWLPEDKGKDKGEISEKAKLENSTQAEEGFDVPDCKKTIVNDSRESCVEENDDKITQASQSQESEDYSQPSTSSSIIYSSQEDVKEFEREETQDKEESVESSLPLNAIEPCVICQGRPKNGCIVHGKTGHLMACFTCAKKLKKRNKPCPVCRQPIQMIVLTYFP
aSyn UTR inh: 5' untranslated region of α-synuclein, MLPCN primary screen; 300,000 compounds, 0.82% hits; alpha-synuclein 5'UTR reporter, inhibitor activity; inhibition, % (tested at 7.5 µM); in the data active means inhibition above about 60%;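 further: H4 neuroglioblastoma cells stably carrying SNCA 5'UTR luciferase fusion; 0% = DMSO wells and 100% = positive control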
Jurkat NFkB inh: lowers PMA/ionomycin-induced NF-kB signal in Jurkat cells. PMA/ionomycin-induced NF-kB luciferase reporter, luminescence. inhibition, % at 4 µM. 330,000 compounds, 0.53% hits; in the data active means inhibition above about 50%
CSC inhib: blocks cancer stem cells; 300,000 compounds, 1.1% hits; AID 2717; cancer stem cell-like cells viability, luminescence; inhibition, % at 7.5 µM; in the data active means inhibition above about 75%; tested in HMLE shEcad cells
697 NFkB inh: lowers PMA/ionomycin-induced NF-kB signal in 697 B cells. 330,000 compounds, 0.33% hits. 697 B-cell NF-kB luciferase reporter, 16 h. inhibition, % at 4 µM; in the data active means inhibition above about 35%
Gli-Sufu block: antagonists of Gli-Sufu signaling; Sufu-KO-LIGHT fibroblasts, Gli luciferase reporter luminescence; inhibition, % at 5 µM; 340,000 compounds, 0.74% hits;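 active means inhibition above about 55%, limit read from the data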;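 further: 0% = DMSO-treated cells and 100% = wells with medium but no cells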
Mdm2 MdmX conf: confirmation of human Mdm2/MdmX interaction inhibitors | inhibition, % at 8 µM | Mdm2-MdmX binding, luminescent assay | shares compounds with Mdm2-MdmX inh | AID 489028 | 10,000 compounds, 55% hits; in the data active means inhibition above about 40%
FLuc counter: inhibits full-length luciferase, flagging false Mdm2/MdmX hits; shares compounds with Mdm2-MdmX inh; SaOS-2 full-length luciferase counterscreen, luminescence; inhibition, % at 8 µM; 6,200 compounds, 77% hits; AID 504607;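 active means mean inhibition at 8 µM reaching about 37%, which flags the compound as non-specific, limit read from the data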;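 further: p53-null SaOS-2 cells with luciferase driven by a doxycycline-inducible promoter; compound on cells about two nights before reading with doxycycline added after day one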
* = called active by the depositor; . = no result given.

SMILES | Mdm2-MdmX inh | aSyn UTR inh | Jurkat NFkB inh | CSC inhib | 697 NFkB inh | Gli-Sufu block | Mdm2 MdmX conf | FLuc counter
COc1ccc(-c2cc(-c3ccccc3)n[nH]2)c(O)c1 | -86 | -217 | -121 | 20 | -124 | -18 | . | .
O=C(O)c1cccc(N/N=C/c2ccc(-c3ccccc3)cc2)c1 | . | 19 | . | . | . | -326 | . | .
CC(C)N1CCc2c(sc(NC(=O)c3ccc([N+](=O)[O-])o3)c2C(N)=O)C1 | 89* | 104* | 39 | -7 | -8 | . | 94* | 19
CCSc1cnc(-c2ccccc2)n1CC | 2 | 27 | -8 | 0 | -1 | -3 | . | .
O=C(NC(=S)Nc1ccc2c(c1)OCCO2)c1ccccc1F | -3 | -155 | -70 | . | -102 | -100 | . | .
Cc1cc(C)c(OCCNC(=O)c2ccccc2Sc2ccccc2C#N)c(C)c1 | 10 | -3 | -14 | . | -19 | 18 | . | .
COc1ccc(CNC(=O)CSc2cccc3cccnc23)cc1 | 15 | 9 | 0 | . | -14 | 3 | . | .
CC(=O)Nc1cccc(NC(=O)CSc2ccc(-c3ccccn3)nn2)c1 | 21 | 52 | 21 | 0 | 9 | -9 | . | .
O=C(NCCc1c[nH]c2ccccc12)C(=O)NCC1OCCN1S(=O)(=O)c1ccc(Cl)cc1 (centres undefined) | 51* | 2 | 9 | 1 | 5 | 2 | 49* | 37*
CCN(CC)CCn1c(=N)n(CCOc2ccccc2)c2ccccc21 | 50* | -93 | -16 | 41 | -19 | 14 | 61* | 62*
O=C(NNC1=C(C(=O)C(F)(F)F)CCC1)c1ccccc1O | 50 | 10 | 0 | . | -20 | -2 | 39 | .
COc1cc(Nc2c3c(nc4ccccc24)CCC3)cc(OC)c1OC | 88* | 29 | 43 | 58 | -37 | 46 | 74* | 63*
C=CCN=C1NN=C(c2cc(C)n(CC=C)c2C)CS1 | 87* | 52 | -33 | 18 | -62 | 71* | 89* | 50*
COc1ccc(-c2cc3ccccc3oc2=O)cc1NC(=O)c1ccc(Br)o1 | 59* | -94 | -54 | -3 | -90 | 1 | 39 | 23
C=CC[C@]12C=C(OC)C(=O)C(OC)=C1O[C@@H](c1ccc3c(c1)OCO3)[C@H]2C | 0 | 13 | 11 | -11 | 11 | -17 | . | .
O=C(c1ccc(Cl)cc1)C(Cn1cncn1)C(Sc1ccccc1)c1ccccc1 (centres undefined) | 11 | 10 | 15 | 25 | -61 | -3 | . | .
CC(=O)Nc1ccc(SCC(=O)c2cc(C)n(-c3ccccc3F)c2C)cc1 | 72* | 34 | -15 | 87* | -111 | 41 | 82* | 73*
COc1ccc(NC(=O)c2oc3ccccc3c2NC(=O)COc2ccccc2OC)c(OC)c1 | 70* | 32 | 10 | 7 | 5 | 10 | -5 | .
COc1cccc(CC(=O)OCC(=O)NC(=O)c2ccc(OC(F)F)cc2)c1 | -10 | -3 | -9 | -9 | -47 | -15 | . | .
O=C1CC(c2cccc([N+](=O)[O-])c2)c2cc3c(cc2N1)CCC3 (centres undefined) | 31 | 32 | 25 | 41 | 2 | 15 | . | .
Cc1ccn2c(Nc3ccccc3C)c(-c3ccncc3)nc2c1 | 59* | 21 | -3 | -2 | -21 | -2 | 34 | .
COc1cccc(CNC23CC4CC(CC(C4)C2)C3)c1OCc1ccccc1 | 52* | -25 | -1 | 55 | -15 | 8 | 43* | 59*
COCCCNCC#CCOc1ccc(OC)cc1 | 100* | 7 | 5 | -29 | -5 | 1 | -1 | .
O=C(N[C@@H]1C/C=C\C[C@H](CC(=O)N(CCO)Cc2ccccc2)C(=O)N[C@@H](Cc2ccccc2)COC1=O)OCC1c2ccccc2-c2ccccc21 | 93* | . | -2 | 40 | -1 | 40 | 43* | 59*
Cc1ccc(C2=NN(CCC#N)C(=O)CO2)cc1 | 20 | 4 | 8 | -12 | 7 | 0 | . | .
COc1ccc(Cc2nc3c4c(ncn3n2)Oc2c(ccc3ccccc23)C4c2ccc(OC)c(OC)c2)cc1 (centres undefined) | 13 | 11 | -7 | -1 | -31 | 5 | . | .
O=[N+]([O-])c1ccc(S(=O)(=O)Nc2nc3ccccc3nc2Nc2ccccc2)cc1 | 25 | 3 | 12 | 6 | 1 | 30 | . | .
